# Assay outcomes as filed in PubChem.
# Shown are actives, neighbours in structure and some others; about 3.1% of the full set was active somewhere.
# Mito fusion act – blocks mitochondrial division or promotes mitochondrial fusion | AID 485298 | Potency, µM (titrated, usually from 46.1 µM), actives largely listed as activators | 320,000 compounds, 0.23% hits | S. cerevisiae fusion-defective mutant growth rescue, CellTiterGlo 48 h; note: nearly all actives have a fitted effect of over 45% in size
#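 Growth-rescue viability read-out: after 48 h at the non-permissive 37C in glycerol/ethanol YPEG, yeast mitochondrial fusion mutants are measured by CellTiterGlo luminescence; compounds (23 nl pinned per well) restoring growth score as division inhibitors or fusion activators.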
# rTrxR1 inhibitor – rat TrxR1 inhibition | O89049 | recombinant rTrxR1, NADPH fluorescence consumption, selenite substrate | Potency, µM (doses to about 114 µM), usual class: inhibitors | 390,000 compounds, 1% hits | AID 588453; note: nearly all actives have a fitted effect of over 65% in size
# Target sequence (O89049 whole entry, looked up): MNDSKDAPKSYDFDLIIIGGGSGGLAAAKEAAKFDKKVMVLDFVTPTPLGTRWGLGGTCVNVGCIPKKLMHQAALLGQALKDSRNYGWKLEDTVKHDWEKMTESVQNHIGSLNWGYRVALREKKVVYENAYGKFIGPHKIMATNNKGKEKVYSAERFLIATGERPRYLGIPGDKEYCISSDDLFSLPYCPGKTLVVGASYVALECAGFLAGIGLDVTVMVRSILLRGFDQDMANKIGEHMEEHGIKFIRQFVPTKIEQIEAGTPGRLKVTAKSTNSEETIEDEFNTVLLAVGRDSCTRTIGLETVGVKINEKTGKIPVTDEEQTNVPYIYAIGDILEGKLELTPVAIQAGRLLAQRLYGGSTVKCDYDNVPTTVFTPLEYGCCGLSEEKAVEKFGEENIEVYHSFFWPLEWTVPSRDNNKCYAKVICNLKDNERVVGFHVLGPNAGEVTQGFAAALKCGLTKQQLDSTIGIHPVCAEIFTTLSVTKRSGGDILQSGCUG
#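 Rat TrxR1 (90 nM in the dispensed reagent) was pre-reduced with 400 uM NADPH for 5 min at room temperature, then incubated with compound for 15 min. After 400 uM selenite was added, NADPH fluorescence (Ex 340/Em 450 nm) was followed for 8 min.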
# TrxR1 substrate – substrates of rat thioredoxin reductase 1; O89049; purified TrxR1 substrate turnover, NADPH consumption readout; Potency, µM (titrated, usually from 114 µM); 390,000 compounds, 0.01% hits; AID 588456; note: nearly all actives have a fitted effect of over 50% in size
#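 Rat TrxR1, dispensed at 90 nM, was prereduced with 400 uM NADPH (final) for 5 min at ~22 deg C, then incubated with compound 15 min before 400 uM selenite. A first-read NADPH fluorescence drop versus no-compound background flagged substrates.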
# mIDH1 inhibitor – inhibitors of human mutant IDH1 R132H. O75874. IDH1-R132H enzyme, NADPH consumption, diaphorase/resazurin fluorescence. Potency, µM (series often up to 76.6 µM), most hits filed as inhibitors. 390,000 compounds, 0.093% hits; note: nearly all actives have a fitted effect of over 65% in size
#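 IDH1-R132H (0.5 ug/mL dispensed) in pH 7.5 Tris buffer was preincubated 30 min with compound, then given a substrate mix of 0.016 mM NADPH and 2 mM alpha-KG for 80 min at room temperature; remaining NADPH was read by diaphorase/resazurin fluorescence.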
# A549 tox – A549 cytotoxicity, counter-screen for Nrf2 inhibitors | A549 ARE-Fluc cells, CellTiter-Fluor viability, 18-24 h | 390,000 compounds, 0.16% hits | AID 504648 | Potency, µM (doses to about 46 µM), most hits filed as inhibitors
#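 Cytotoxicity counterscreen: CellTiter-Fluor fluorescence was measured in A549 ARE_Fluc cells after 18-24 h of compound exposure in a concentration series. The subsequent BugLite luminescent read reports ARE-luciferase activity.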
# Nrf2 block – Nrf2 pathway inhibition. A549 ARE-Fluc reporter, luciferase luminescence, 18-24 h. Potency, µM (titrated, usually from 46 µM), hits mostly inhibitors. 360,000 compounds, 2.1% hits. AID 504444; note: nearly all actives have a fitted effect of over 60% in size
#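 Two sequential reads on A549 ARE_Fluc cells exposed to compound for 18-24 h: a CellTiter-Fluor fluorescence read for viability, then a luciferase luminescence read for Nrf2/ARE activity.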
# Resorufin autofl – counter-screen for mutant IDH1 inhibitors: fluorescence interference; inhibition of signal, % at 51.2 µM; shares compounds with mIDH1 inhibitor; 750 tested, under 10 active; Resorufin detection reagent fluorescence interference, cell-free
# IDH1 WT – wild-type IDH1 (human) inhibition counterscreen. shares compounds with mIDH1 inhibitor. WT IDH1 enzyme, NADPH diaphorase/resazurin fluorescence. Potency, µM (titrated, usually from 115 µM), actives largely listed as inhibitors. 750 compounds, 9% hits. AID 623995; note: nearly all actives have a fitted effect of over 55% in size
# mIDH1 confirm – mutant IDH1 (human) inhibition, confirmed; Potency, µM (top dose mostly 76.6 µM), hits mostly inhibitors; 750 compounds, 83% hits; shares compounds with mIDH1 inhibitor; IDH1 R132H enzyme, NADPH diaphorase/resazurin fluorescence; note: nearly all actives have a fitted effect of over 50% in size
# Hits are given with their value; i = inactive; ? = inconclusive; nt = no result given; [ ] = dose if it differs, or a comment. Calls come from the whole dose curve; as a rule, active = well fitted curve in the direction sought with a large enough effect; inconclusive = small, poorly fitted or top-dose-only effect, or another doubt; inactive = no such curve, though single readings can be large; an effect the other way counts as inactive or inconclusive.
SMILES,Mito fusion act,rTrxR1 inhibitor,TrxR1 substrate,mIDH1 inhibitor,A549 tox,Nrf2 block,Resorufin autofl,IDH1 WT,mIDH1 confirm
Cc1nn(-c2ccccc2)c2nc(-c3cccs3)cc(C(=O)NN)c12,i,i,i,52.1µM,i,i,i,i,i
Cc1ccc(N(C(=O)Cc2c[nH]c3ccccc23)C(C(=O)NC2CCCCC2)c2ccco2)cc1 (stereo unspecified),i,i,i,?,?,18.4µM,i,i,6.31µM
COCCN1C(=O)/C(=C/c2ccc(OCc3ccc(C(=O)O)cc3)c(OC)c2)SC1=Nc1ccccc1,?,i,i,20.7µM,20.6µM,?,i,79.4µM,10µM
O=C1/C(=C\c2ccc(Cl)c(Cl)c2)CN(C(=O)CCN2CCOCC2)C/C1=C/c1ccc(Cl)c(Cl)c1,nt,1.41µM,i,?,20.6µM,?,i,i,28.2µM
Cc1ccc(C(C(=O)NC2CCCCC2)N(C(=O)Cc2c[nH]c3ccccc23)c2ccccc2C)o1 (stereo unspecified),i,i[11.4 µM],i[11.4 µM],?,i,?,i,i,7.08µM
CCOc1ccc(-n2cc(-c3ccccc3)c3c(NC4CCCC4)ncnc32)cc1,nt,i,i,?,i,nt,i,i,10µM
O=C(c1ccncc1)N1N=C(c2ccc(Br)cc2)CC1c1ccccc1O (stereo unspecified),?,i,i,35.5µM,?,?,i,i,15.8µM
CCOC(=O)c1cc(-c2cccs2)nc2c1c(C)nn2-c1ccccn1,i,i,i,14.7µM,i,23.1µM,i,i,20µM
Cc1cccc(NC(=O)CSc2nnc(-c3ccccc3)n2N)c1,i,i,i,i,i,i,nt,nt,nt
O=C(c1ccccc1O)N(Cc1cccs1)Cc1cccs1,nt,nt,nt,nt,i,?,nt,nt,nt
COc1cccc(NC(=O)c2sc3nc(N4CCOCC4)c4c(c3c2N)CCCC4)c1,i,i,i,?,i,i,i,i,7.08µM
Cc1ccc(S(=O)(=O)N(C)C)cc1NC(=O)COC(=O)CCNS(=O)(=O)c1ccccc1,i,i,i,i,i,i,nt,nt,nt
Cc1ccc(C(C(=O)NCC2CCCO2)N(Cc2ccccc2)C(=O)c2ccc(-c3ccccc3)[nH]2)o1 (stereo unspecified),?,i,i,i,?,?,nt,nt,nt
CN(C)c1ccc(/C=C2\C(Cl)=Cc3ccccc32)cc1,nt,i,i,nt,nt,nt,nt,nt,nt
COC(=O)c1ccc2c(=O)n(CCc3ccc(S(N)(=O)=O)cc3)c(SCC(=O)C(C)(C)C)nc2c1,nt,i,i,i,i,nt,nt,nt,nt
Cc1cc(NC(=O)CCC(=O)N(c2ccccc2C)C(C(=O)NC2CCCC2)c2ccccc2)no1 (stereo unspecified),i,i,i,?,i,i,i,i,25.1µM
O=C(NC(=S)NCc1ccc(Cl)cc1Cl)c1ccco1,nt,i,i,i,i,i,nt,nt,nt
N#C/C(=C\c1ccccc1OCc1ccc(C(=O)O)cc1)C(=O)Nc1ccc(O)cc1,i,i,i,?,i,i,i,i,39.8µM
COC(=O)c1ccc(NC(=O)C(c2ccccc2)N2Cc3ccccc3C2=O)cc1 (stereo unspecified),nt,i,i,?,i,i,i,i,i
Cc1ccc(N(C(=O)C(F)(F)F)C(C(=O)NC2CCCCC2)c2cccs2)cc1 (stereo unspecified),i,i,i,?,i,i,i,i,11.2µM
N#CC(C#N)=C1C(=O)N(CCN2CCOCC2)c2ccccc21,i,i,i,?,i,i,i,i,44.7µM
COc1cccc(Nc2nc3c(S(=O)(=O)c4cc(C)ccc4C)nnn3c3ccsc23)c1,nt,i,i,?,i,?,i,i,?
CCn1c(=O)c2cc(C(=O)N(C)c3ccccc3F)sc2c2ccccc21,i,i,i,?,i,?,i,i,28.2µM
O=C(NCc1ccc(F)cc1)c1ccc2c(O)c(S(=O)(=O)c3ccccc3)c(=O)[nH]c2c1,nt,i,i,i,i,?,nt,nt,nt
CCCCn1c(-c2ccc(C)cc2)c(C)n2c3c(=O)n(C)c(=O)n(C)c3nc12,i,i,i,?,i,nt,i,i,11.2µM
SMILES,Mito fusion act,rTrxR1 inhibitor,TrxR1 substrate,mIDH1 inhibitor,A549 tox,Nrf2 block,Resorufin autofl,IDH1 WT,mIDH1 confirm
CCOc1cc(/C=C2/C(=O)ON=C2C)ccc1OCc1ccccc1F,i,i[11.4 µM],i[11.4 µM],20.7µM,?,4.11µM,i,?,28.2µM
CCc1cccc(C)c1Nc1c(-c2ccc(F)cc2)nc2sccn12,nt,i,i,40µM,i,?,i,i,14µM
CN(C)c1ccc(/C=C/N2C=CCc3c2ccc2ccccc32)cc1,nt,i,i,nt,nt,nt,nt,nt,nt
CCn1c(=O)c2cc(C(=O)N(C)c3cc(C)ccc3OC)sc2c2ccccc21,?,i,i,?,i,i,i,i,31.6µM
O=c1[nH]c(=S)c2n[nH]nc2[nH]1,nt,i,i[0.0914 µM],nt,nt,nt,nt,nt,nt
Cc1cc(C)cc(N(C(=O)CCC(=O)Nc2cc(C)on2)C(C(=O)NC2CCCC2)c2ccco2)c1 (stereo unspecified),i,i,i,?,i,i,i,i,25.1µM
Cc1cc(C[n+]2ccsc2N)c2ncccc2c1,i,i,i,i,i,i,nt,nt,nt
COc1cccc(NC(=O)C(OC(=O)CNC(=O)c2ccccc2)c2ccccc2)c1 (stereo unspecified),nt,nt,nt,nt,i,?,nt,nt,nt
Cc1cc(C)cc(NC(=O)CSc2c(C(C)C)cnc3c2c(=O)n(C)c(=O)n3C)c1,nt,i,i,?,i,nt,i,i,i
CC(=O)N1CCN(c2ccccc2NC(=O)c2ccc(-c3cccc([N+](=O)[O-])c3)o2)CC1,i,i,i,?,i,?,i,i,?
Cc1ccc(N(C(=O)CCC(=O)Nc2cc(C)on2)C(C(=O)NC2CCCC2)c2ccccc2)cc1 (stereo unspecified),i,i,i,?,i,?,i,i,22.4µM
O=C(COc1ccccc1)N/N=C/c1sc(=O)n(Cc2cccc(C(=O)O)c2)c1Cl,i,i,i,i,i,i,nt,nt,nt
